This is an account of results in PubChem BioAssay AID770 (SRMLSC, 2007).

This experiment is described as follows: HT29 colon tumor cell growth inhibition, primary screen, imaging, high content imaging, 24 h, CellTiter-Glo (AID 770).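 For condensed nuclei: share of cells whose nuclear area falls below control median minus 1.5 SD.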 The following applies: HT29 cell number by imaging, at 10 µM, stronger effect = higher value; for condensed nuclei: measured here: percent cells with condensed nuclei. (In general: ATP-based viability assays read luminescence as a measure of living cells.)

Setting [1] is: measured here: ATP CellTiter-Glo viability.

Hit rate of the full screen: of about 3,300 compounds, fewer than 10 were called active.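 Rule for the calls: active = growth inhibition above 90% in viable cell count at a single dose; inactive = growth inhibition below 90%.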 Only a sample is shown.

For the molecule `CCCCCC(=O)N1CC2(C)CN(C(=O)CCCCC)CC(C)(C1)C2=O`, the growth inhibition is -27.8% (inactive) and the condensed nuclei was 1.67%. Further, the growth inhibition under setting [1] was -0.56%.
For `CN(CCOC(=O)c1cccc(Br)c1)C(C)(C)C`, in that order: 6.82% (inactive), 2.48% and 3.02%.
On to `N#CC1=C(SCC(=O)c2ccc(Cl)cc2)NC2=C(C(=O)CCC2)C1c1ccco1` (centres undefined), for which the growth inhibition was 64.2% (inactive) and the condensed nuclei was determined as 20.2%. Moreover, the growth inhibition under setting [1] was 40%.
In the case of `Cc1cc(Cn2ccnc2)c(C)cc1Cn1ccnc1`, the growth inhibition is 13.6% (inactive) and the condensed nuclei stood at 3.14%. Further, under setting [1], the growth inhibition is 11.6%.
Taken in the same sequence, the figures for `COc1ccccc1NC(=O)c1c(C)cc(=O)oc1C` were 2.52% (inactive), 1.89% and -2.65%.
In the case of `CCc1nc2sc3c(c2c(=O)o1)CCCC3`, the growth inhibition was -25.2% (inactive) and the condensed nuclei is 2.35%. In addition, the growth inhibition under setting [1] was -2.13%.
Taken in the same sequence, the figures for `CCCCCCOc1ccc(C(=O)n2cnc(N)n2)cc1` were -1.14% (inactive), 1.48% and -15.8%.
With `CC(C)c1ccc(O)c(N)c1`, the growth inhibition was -26.1% (inactive) and the condensed nuclei worked out at 5.48%. The growth inhibition under setting [1] turned out to be 2.95%.
Regarding `CCOc1nc(SCCOc2ccc(C)cc2)nc(N(C)C)n1`, the growth inhibition is -2.97% (inactive) and the condensed nuclei came out at 2.83%. Moreover, the growth inhibition under setting [1] amounted to -13.9%.
In the case of `Cc1cccc(C)c1OCC(O)CNS(=O)(=O)c1ccccc1C(=O)N1CCOCC1` (centres undefined), the growth inhibition was -11.9% (inactive) and the condensed nuclei was determined as 3.46%. Also, under setting [1], the growth inhibition was -0.31%.
For `CC1CCN(c2[nH]c(=S)c(C#N)c3c2CCCC3)CC1`, in that order: 2.28% (inactive), 1.9% and -10.9%.
In the case of `Cc1cccn2c(=O)c(/C=C(\C#N)S(=O)(=O)c3ccccc3)c(N3CCN(C)CC3)nc12`, the growth inhibition is 5.64% (inactive) and the condensed nuclei amounted to 3.93%. Also, the growth inhibition under setting [1] was 13.3%.
Consider `O=C1C(=O)N(CCCn2ccnc2)C(c2ccccn2)/C1=C(/O)c1ccccc1` (centres undefined), for which the growth inhibition was 20.5% (inactive) and the condensed nuclei is 3.21%. Under setting [1], the growth inhibition was -11.5%.
Take `COc1ccc(C2Nc3ccccc3C(=O)N2Cc2ccco2)cc1CN1C(=O)c2ccccc2C1=O` (centres undefined): the growth inhibition was -35.2% (inactive) and the condensed nuclei is 3.89%. Moreover, the growth inhibition under setting [1] was -9.9%.
Consider `Cc1cc(C)nc(NC2=NCC(=O)N2c2ccccc2)n1`, for which the growth inhibition was -50.8% (inactive) and the condensed nuclei is 3.13%. Moreover, the growth inhibition under setting [1] was -10.6%.
Turning to `CSC1=C(C#N)C(c2ccc(C)s2)CC(=O)N1` (centres undefined), the growth inhibition was 22.7% (inactive) and the condensed nuclei is 3.3%. For the same molecule, under setting [1], the growth inhibition was 4.49%.
Taken in the same sequence, the figures for `COC(=O)c1cc(Br)c(=O)n(Cc2cccnc2)c1` were 6.29% (inactive), 1.99% and -14.1%.
With `CCN1C(=O)CC(N2CCN(c3ccc(OC)cc3)CC2)C1=O` (centres undefined), the growth inhibition was -5.76% (inactive) and the condensed nuclei was 4.31%. For the same molecule, the growth inhibition under setting [1] was -6.84%.
With `CN1CCN(/C=N/c2sc3c(c2C#N)CCCCC3)CC1`, the growth inhibition is 45.9% (inactive) and the condensed nuclei turned out to be 4.6%. The growth inhibition under setting [1] is 15.9%.
With `Nc1nnc(CSCc2ccc(F)cc2)s1`, the growth inhibition was -13.9% (inactive) and the condensed nuclei is 3.43%. The growth inhibition under setting [1] was -8.17%.
With `CCN(CC)c1ccc(C2Nc3cccc4cccc(c34)N2)c(O)c1`, the growth inhibition was 39.6% (inactive) and the condensed nuclei was determined as 9.18%. In addition, under setting [1], the growth inhibition is 11.2%.
As for `C=C(C)CSC1=C(C#N)C(c2ccsc2)CC(=O)N1` (centres undefined), the growth inhibition is -9.27% (inactive) and the condensed nuclei is 1.96%. In addition, the growth inhibition under setting [1] is -4.29%.
Regarding `Cn1c(NCC(O)c2ccccc2)nc2c1c(=O)n(Cc1ccc(Cl)c(Cl)c1)c(=O)n2C` (centres undefined), the growth inhibition was 46.1% (inactive) and the condensed nuclei was determined as 1.95%. Also, the growth inhibition under setting [1] is 22.7%.
Consider `O=C(NCc1ccccn1)c1ccc(=O)oc1`, for which the growth inhibition was 3.8% (inactive) and the condensed nuclei stood at 2.33%. Moreover, the growth inhibition under setting [1] was -10.6%.
Regarding `CCOC(=O)COc1ccc(Oc2nc(C)cc(OC)n2)nn1`, the growth inhibition is -1.19% (inactive) and the condensed nuclei was found to be 5.21%. Under setting [1], the growth inhibition is 1.86%.
Taken in the same sequence, the figures for `CCCCCCSC1=C(C#N)C(c2ccccc2)CC(=O)N1` (centres undefined) were -14.4% (inactive), 3.36% and -7.19%.
As to `Cc1cc(N2C(=O)C(=O)/C(=C(/O)c3ccccc3)C2c2cccs2)no1` (centres undefined), the growth inhibition is -3.8% (inactive) and the condensed nuclei turned out to be 2.92%. In addition, under setting [1], the growth inhibition is -3.1%.
For the molecule `Cc1c(OCc2ccccc2)c(=O)ccn1Cc1ccccc1`, the growth inhibition was -0.34% (inactive) and the condensed nuclei is 1.99%. Moreover, the growth inhibition under setting [1] turned out to be -10.9%.
`CCOC(=O)/C=c1\s/c(=C(\C#N)C(=O)OCC)n(-c2ccccc2)c1=O`: the growth inhibition is -8.81% (inactive) and the condensed nuclei amounted to 2.51%. For the same molecule, the growth inhibition under setting [1] was -10.2%.
For the molecule `CN(C)CCCN1c2ccccc2Sc2ccc(C(F)(F)F)cc21`, the growth inhibition is 62.5% (inactive) and the condensed nuclei is 4.92%. Besides, the growth inhibition under setting [1] turned out to be 40.5%.
Consider `CCOC(=O)C1CCCN(c2nc3ccccc3nc2C(C#N)C(=O)OCCOC)C1` (centres undefined), for which the growth inhibition was 49.2% (inactive) and the condensed nuclei was found to be 9.83%. For the same molecule, the growth inhibition under setting [1] is 70%.
With `CCCCCCc1cc2cc(-c3nnc(-c4ccccc4O)o3)c(=O)oc2cc1O`, the growth inhibition was 47% (inactive) and the condensed nuclei worked out at 6.21%. Also, the growth inhibition under setting [1] was 17.7%.
In the case of `O=S(=O)(c1cccc2nsnc12)N1CCN(C/C=C/c2ccccc2)CC1`, the growth inhibition is -27% (inactive) and the condensed nuclei came out at 4.32%. Also, under setting [1], the growth inhibition was 4.18%.
For `Cc1cc(OCC(=O)Nc2ccc3oc(-c4ccncc4)nc3c2)ccc1Cl`, the growth inhibition was -2.56% (inactive) and the condensed nuclei was 2.42%. Moreover, under setting [1], the growth inhibition was determined as -0.21%.
For `COc1ccc(-n2ccc(=O)c3c2CCCC3=O)cc1`, the growth inhibition is -18.6% (inactive) and the condensed nuclei is 3.07%. Further, the growth inhibition under setting [1] worked out at 1.93%.
For the molecule `O=C(OCCCN1CCCC1)C1(c2ccccc2)CCCC1`, the growth inhibition is 3.8% (inactive) and the condensed nuclei worked out at 5.7%. Also, the growth inhibition under setting [1] was found to be 4.75%.
For `COc1ccc(OC)c(N=C(C)C2=C(O)COC2=O)c1`, in that order: 23.1% (inactive), 1.86% and 7.81%.
Consider `CCCc1nc2n[nH]c(N)c2c2c1CCCC2`, for which the growth inhibition is 3.73% (inactive) and the condensed nuclei stood at 3.31%. Also, the growth inhibition under setting [1] was 6.01%.
